Screening results (PubChem)
Only some compounds are listed: those with a hit (about 3.5% of all), similar ones and a draw of the others.
TEAD-YAP block: TEAD-YAP interaction inhibition, primary screen, TEAD-YAP interaction inhibitor project, luminescence, HEK-TIYL cells | TEAD-Gal4/YAP UAS-luciferase luminescence | actives 1.4% (n = 640,000) | inhibition, % at 9.12 µM; in the data active = inhibition above about 32%;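 note: 0% = median of test compound wells and 100% = reference inhibitor wells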
FBW7 activator: FBW7 E3 ligase activators, primary screen, biochemical, AlphaScreen, human. F-box/WD repeat-containing protein 7 (Homo sapiens), Q969H0. AlphaScreen FBW7–phospho-cyclin E peptide binding, activator screen. normalized activity (activation), % at 26.1 µM. actives 0.13% (n = 650,000). AID 1259310, 2017; in the data active = normalized activity above about 1.9%;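 note: purified mutant Fbw7 with reduced substrate affinity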
MITF inh: MITF inhibitors, primary screen, biochemical, AlphaScreen, human; AlphaScreen MITF homodimerization, bead proximity signal; actives 0.91% (n = 650,000); AID 1259374, 2018; Microphthalmia-associated transcription factor (Homo sapiens), O75030; inhibition, % at 2.6 µM; in the data active = inhibition above about 50%;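 note: 0% = vehicle wells with protein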
GPR151 activ: activators of human GPR151, primary screen, cell-based, PathHunter beta-arrestin, luminescence | G-protein coupled receptor 151 (Homo sapiens), Q8TDV0 | PathHunter beta-arrestin GPR151 cells | activation, % at 11.2 µM | actives 1% (n = 650,000); in the data active = activation above about 4.9%;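 note: 0% = median of compound wells and 100% = cells with positive control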
Target sequence (Q8TDV0 whole entry, looked up): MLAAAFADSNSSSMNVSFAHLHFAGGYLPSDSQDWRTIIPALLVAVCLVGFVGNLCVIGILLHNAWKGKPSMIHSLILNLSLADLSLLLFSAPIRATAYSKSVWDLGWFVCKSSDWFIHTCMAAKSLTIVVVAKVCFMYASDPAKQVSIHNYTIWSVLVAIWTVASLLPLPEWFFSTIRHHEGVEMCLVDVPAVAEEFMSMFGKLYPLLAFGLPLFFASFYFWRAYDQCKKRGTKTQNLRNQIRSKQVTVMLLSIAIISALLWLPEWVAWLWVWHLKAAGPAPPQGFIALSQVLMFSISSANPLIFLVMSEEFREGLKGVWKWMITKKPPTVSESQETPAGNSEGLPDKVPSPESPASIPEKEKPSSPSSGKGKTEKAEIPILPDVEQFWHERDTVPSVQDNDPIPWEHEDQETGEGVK
* marks the source's active call; other numbers are inactive results; . = no result shown.

SMILES | TEAD-YAP block | FBW7 activator | MITF inh | GPR151 activ
O=[N+]([O-])c1cc(CN2CCCCC2)c(O)c2ncccc12 | 4 | -1 | 73* | -2
Cc1ccc(Cl)cc1N1CCN(Cc2nnnn2Cc2ccc(F)cc2)CC1 | -12 | 0 | 1 | 0
Oc1c(Cl)cc(CN2CCOCC2)c2cccnc12 | 86* | -1 | 100* | 0
CCOc1ccc(NC(=O)c2ccc(N3CC4CC(C3)c3cccc(=O)n3C4)c(NC(=O)c3ccc(OC)cc3)c2)cc1 (configuration not stated) | 1 | 0 | 0 | -1
O=C(COc1ccccc1O)Nc1ccc(Br)cc1 | -11 | 0 | 3 | -1
COCCNC(=O)CSc1nc2cc3c(cc2c(=O)n1CCCCCC(=O)NCc1ccc2c(c1)OCO2)OCO3 | -3 | 0 | 11 | -2
COc1cccc(-c2cn3nc4c(nc3n2)CCCC4)c1 | 66* | 0 | -1 | -8
Cc1cc(N2CCN(c3ncccn3)CC2)nc2ccc(NC(=O)c3ccncc3)cc12 | 48* | 0 | 6 | 1
COc1ccc(C2=NN(S(=O)(=O)c3ccc(C)cc3)C(c3cccc([N+](=O)[O-])c3)C2)cc1OC (configuration not stated) | -5 | 0 | 3 | 4
O=C(/C=C/Nc1ccccc1F)c1ccccc1 | 61* | 0 | 12 | -5
COc1ccc(C(=O)[C@@H]2[C@@H](c3ccc(OC)cc3)C(C#N)(C#N)[C@H]3C=Cc4ccccc4N23)cc1 | 63* | 0 | 21 | 3
O=C(N(c1cccc(C(F)(F)F)c1)C1C=CS(=O)(=O)C1)C(Cl)(Cl)Cl (configuration not stated) | 53* | 0 | -3 | -1
CCOC(=O)c1[nH]c2c(c1C)C(=O)CC(c1ccccc1)C2 (configuration not stated) | 47* | 0 | -10 | 0
C=CCNC(=O)/C(=C\c1ccccc1)NC(=O)c1ccccc1OC | 3 | 0 | -17 | 2
Clc1ccc(-c2cc3c(nn2)Nc2ccccc2N3)cc1 | 86* | 0 | 8 | -5
CC(C)n1cnc2c(NCc3nc4ccccc4[nH]3)nc(-c3ccc(C(N)=O)cc3)nc21 | 77* | 0 | 5 | -1
COC(=O)/C=C\c1nn(-c2ccccc2)nc1C#N | 60* | 0 | 5 | 0
O=C(NCCOc1cccnc1)c1ccc(-n2cc(NC(=O)c3ccoc3)cn2)cc1 | 52* | 0 | -10 | -1
c1cc(-c2ccnc(Nc3ccc(-n4cnc(-c5ccncc5)n4)cc3)n2)cc(N2CCOCC2)c1 | 20 | 0 | -13 | -1
CC(C)(C)n1cc(-c2cnc3ccccc3n2)cn1 | 78* | 0 | 9 | -8
CCc1ccc(C2=CC(c3cc(OC)c(OC)c(OC)c3)n3nnnc3N2)cc1 (configuration not stated) | 56* | 0 | 6 | 1
Cc1cccc(N2CCN(C(=O)CN3CCN(Cc4ccc(Cl)cc4)C3=O)CC2C)c1 (configuration not stated) | 3 | 0 | 5 | 1
CN(C)c1ccc(-c2ccc3ccccc3n2)cc1 | 76* | 1 | 5 | -7
CC1(C)CCN2CCC(C)(C)c3c(O)ccc1c32 | 38* | 0 | 23 | 0
Cc1ccc2nc(-c3ccc(NC(=O)COc4ccc(Cl)cc4)cc3)sc2c1 | 20 | 0 | -10 | 0
SMILES | TEAD-YAP block | FBW7 activator | MITF inh | GPR151 activ
C(=N\Nc1ccc2ccccc2n1)/c1cccs1 | 60* | 0 | 1 | -2
CCOc1ccc(S(=O)(=O)n2cnc3cc(C)c(C)cc32)cc1 | 34* | 0 | -3 | 1
O=c1ccc(-c2ccco2)cn1Cc1ccccc1 | 6 | 0 | -7 | 0
COc1ccc(-c2csc(NC(=O)c3ccc(C)cc3)c2C(=O)O)cc1 | 47* | 0 | 4 | 0
COc1ccc(NC(=O)c2ccccc2N)cc1 | 2 | 0 | -1 | -3
COc1cc(C2Nc3ccccc3NC3=C2C(=O)CC(c2ccccc2Cl)C3)cc(Br)c1O (configuration not stated) | 43* | 0 | 4 | 0
O=C(NCCc1ccc(O)cc1)c1cccc(N2CCN(Cc3ccc4c(c3)OCO4)CC2)n1 | 3 | 0 | 19 | 1
COc1cc(/C=C/C(=O)Nc2ccc3nc(N4CCN(c5ncccn5)CC4)cc(C)c3c2)cc(OC)c1OC | 42* | 0 | 1 | 2
COc1cc(-c2ccc(N=Nc3ccc4c(S(=O)(=O)O)cc(S(=O)(=O)O)c(N)c4c3O)c(OC)c2)ccc1N=Nc1ccc2c(S(=O)(=O)O)cc(S(=O)(=O)O)c(N)c2c1O | . | 0 | 77* | -2
CN(C)CCOc1cc(-c2cn[nH]c2)c(F)cc1NC(=O)C(N)c1cccc(F)c1 (configuration not stated) | -2 | 0 | 3 | 0
O=C(Nc1nnc(-c2cccs2)o1)c1cc(Cl)sc1Cl | -2 | 0 | -1 | 0
CCC(Sc1nnc(CSc2ncccn2)n1-c1ccc(OC)cc1)C(=O)OC (configuration not stated) | 3 | 0 | 12 | 0
O=C(Nc1cnc2ccccc2c1)c1ccc(Cl)cc1Cl | 66* | 0 | 10 | -4
Nc1ccc2cc(S(=O)(=O)O)cc(O)c2c1 | -2 | -2 | 77* | -1
COc1cccc(C(=O)CN2CCN(c3ccc(F)cc3)CC2)c1 | 7 | 0 | 10 | -1
CCc1ccc(/C=C/c2c([N+](=O)[O-])c(=O)n(C)c(=O)n2C)cc1 | 44* | 0 | 4 | 0
O=C(Cn1ncc2cccn2c1=O)NCCc1ccccc1 | -12 | 0 | 8 | 0
Cc1cccc(NC(c2ccc(F)cc2)c2ccc3cccnc3c2O)n1 (configuration not stated) | 86* | 0 | 26 | -2
O=C(c1cc2c(s1)-c1ccccc1SC2)N1CCN(c2ncccn2)CC1 | -4 | 0 | 16 | 0
CC(C)n1cnc2c(NC3CCN(Cc4ccccc4)CC3)nc(-c3ccc(C(N)=O)cc3)nc21 | 92* | 0 | -8 | -2
O=C(CN1CCN(Cc2ccccc2Cl)CC1)N/N=C\c1c(O)ccc2ccccc12 | 74* | 0 | 24 | 2
COc1cc(Br)c(/C=C(\C#N)c2nc3ccccc3[nH]2)cc1OC | -21 | 1 | -7 | 1
COc1ccc(CCNc2cc(N3CCN(CCO)CC3)ccc2[N+](=O)[O-])cc1OC | 64* | 0 | 10 | 2
CCOC(=O)c1c(C)c(C(=O)Nc2cccc(Cl)c2)c(C)n1CC | -40 | 0 | 5 | 0
CCCCOc1ccc(-c2nc(C=Nc3cc(Cl)c(Cl)cc3Cl)c(O)o2)cc1 | 17 | 0 | 11 | 1
SMILES | TEAD-YAP block | FBW7 activator | MITF inh | GPR151 activ
Cc1nc2ccc(NS(=O)(=O)c3ccc(C(C)C)cc3)cc2s1 | 32* | 0 | 6 | 2
O=C(NCc1ccccc1F)c1ccc(N2CCC(NC3CCS(=O)(=O)C3)CC2)cc1 (configuration not stated) | -7 | 0 | -16 | 0
CCCC/C=C\c1cnc2c(NCc3cc(OC)c(OC)c(OC)c3)nccn12 | 12 | 0 | -2 | -1
CCc1ccc(C(=O)/C=C/Nc2ccccc2O)cc1 | 39* | 0 | 2 | -4
OCc1ccc(-c2ncn(-c3ccc(Nc4nccc(-c5cc(F)cc(N6CCOCC6)c5)n4)cc3)n2)nc1 | 83* | 0 | -1 | 0
CCOc1ccc(N(CC(=O)NCCSCc2ccco2)S(C)(=O)=O)cc1 | 4 | 0 | -9 | 2
